Out of some 340,000 compounds screened, about 2,100 (0.62%) were called active.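 Rule for the calls: active = first-screen hits whose inhibition reached a set limit at any dose in the follow-up dose series; inconclusive = inhibition above the set first-screen limit but never retested; inactive = the rest.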 These entries were drawn from the full list. Results with a measured potency or affinity are listed apart.
Target: Rac GTPase-activating protein 1 (Homo sapiens) (UniProt Q9H0H5)
Assay: blockers of MgcRacGAP-driven Rac1 GTP hydrolysis – biochemical, ADP Hunter fluorescence, primary and confirmatory, confirmation (AID 624330);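 note: fluorescence reports GDP produced by GAP-driven GTP hydrolysis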
Conditions: MgcRacGAP-stimulated Rac1 GTP hydrolysis, at 30 µM, stronger effect = higher value, GST-tagged Rac1 F28L mutant substrate

Sequence of Rac GTPase-activating protein 1 (Homo sapiens) (Q9H0H5 whole entry, looked up): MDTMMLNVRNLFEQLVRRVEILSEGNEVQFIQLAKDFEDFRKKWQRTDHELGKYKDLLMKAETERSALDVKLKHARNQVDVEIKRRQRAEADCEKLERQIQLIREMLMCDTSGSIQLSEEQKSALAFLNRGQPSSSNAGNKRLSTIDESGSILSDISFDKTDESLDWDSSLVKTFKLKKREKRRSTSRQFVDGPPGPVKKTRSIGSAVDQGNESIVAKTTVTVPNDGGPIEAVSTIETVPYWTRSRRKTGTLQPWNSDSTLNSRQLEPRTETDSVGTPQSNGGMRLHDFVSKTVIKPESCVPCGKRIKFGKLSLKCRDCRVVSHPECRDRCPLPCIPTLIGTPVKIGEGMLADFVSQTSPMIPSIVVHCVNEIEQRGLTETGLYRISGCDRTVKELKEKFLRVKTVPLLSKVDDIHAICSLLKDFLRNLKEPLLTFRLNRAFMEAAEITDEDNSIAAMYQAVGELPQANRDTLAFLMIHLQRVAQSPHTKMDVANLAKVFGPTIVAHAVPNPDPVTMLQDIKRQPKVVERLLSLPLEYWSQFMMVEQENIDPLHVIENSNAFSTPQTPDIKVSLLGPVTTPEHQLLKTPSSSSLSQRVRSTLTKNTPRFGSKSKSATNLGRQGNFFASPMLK

inhibition, inactive:
COc1ccc(CNC(=O)C2CCC(=O)N(CC3CCCCC3)C2)cc1 (stereo not drawn) 8.55%
O=C(NN1C(=O)c2ccccc2NC1c1ccc([N+](=O)[O-])o1)c1ccc(Br)cc1 (stereo not drawn) 5.26%
O=C(Cn1c(NCCO)nc2ccccc21)NCCc1ccccc1 0.41%
Nc1nnc(SCC(=O)N2CCN(c3ccccc3)CC2)s1 2.87%
Cc1nc(Cc2ccccc2)sc1CC#N -3.31%
CC(C)CC(NC(=O)C(Cc1ccc(OCc2ccccc2)cc1)NC(=O)OC(C)(C)C)C(N)=O (stereo not drawn) 10.6%
COc1ccc(CC(=O)Nc2nc(C)cs2)cc1 12%
Cc1csc(NC(=O)CSc2nc(C)cs2)n1 3.74%
COc1ccc(-n2nnnc2SCC(=O)N2CCN(C(=O)c3ccco3)CC2)cc1OC 7.68%
CCCCNC(=O)CSc1nc2ccccc2n1S(=O)(=O)c1ccc(Br)cc1 2.01%
Cc1n[nH]c(=O)n(N=Cc2cccs2)c1=O 7.77%
Cc1cc(C)n(/N=C/c2cccc(O)c2)c(=O)c1C(N)=O 10.6%
Nc1nnnn1/N=C/c1cccc(O)c1 5.38%
S=c1[nH]nc(-c2cc(-c3ccccc3)n[nH]2)n1/N=C/c1cccs1 16.3%
Cc1ccc(-c2n[nH]c(=S)n2/N=C/c2sccc2C)cc1 5.68%
Cc1ccsc1/C=N/n1c(-c2cc(-c3ccccc3)n[nH]2)n[nH]c1=S 11.8%
O=[N+]([O-])c1ccccc1/C=N/n1c(C(F)(F)F)n[nH]c1=S 16.4%
O=[N+]([O-])c1ccccc1/C=N/n1c(-c2ccccc2)n[nH]c1=S 16.3%
C#CCOCCOCCOCCNc1nc(N2CCN(C(=O)[C@H](CCCCN)n3cc(CN)nn3)CC2)nc(N2CCN(C(=O)[C@H](CCCN=C(N)N)n3cc(C(N)[C@H](C)CC)nn3)CC2)n1 (stereo partly drawn) 7.55%
C/C(=N/OC(=O)c1ccccc1Br)c1ccc(C)cc1 6.4%
O=C(CN1CCCCCC1)Nc1cc([N+](=O)[O-])ccc1Cl 5.34%
Cc1cnc(NC(=O)c2cccc(S(=O)(=O)N3CCOCC3)c2)s1 1.86%
O=C(CCCOc1ccc(Cl)cc1Cl)N/N=C/c1ccc(Cl)cc1 10.9%
O=C1CC2(CCN(C(=O)c3ccccc3[N+](=O)[O-])CC2)Oc2ccccc21 -0.23%
CCOC(=O)c1ccc(N2C(=O)[C@@H](c3ccccc3)[C@H]2c2ccccc2)cc1 -2.09%
S=c1[nH]nc(-c2cc(-c3ccccc3)n[nH]2)n1/N=C/c1ccc(Br)s1 20.5%
S=c1[nH]nc(-c2ccccn2)n1/N=C/c1ccc(Br)s1 18.4%
CCCOc1cccc(/C=N/NC(=O)c2csc(C)c2C)c1 4.91%
CCOC(=O)N1CCN(CCc2ccccc2)CC1 7.1%
CC(C)[C@H](NC(=O)c1ccc(Cl)cc1)C(=O)Nc1cccc(S(=O)(=O)N2CCOCC2)c1 12.2%
COc1ccc(/C=C2/C(=O)ON=C2c2ccccc2)cc1OC 15.4%
COc1ccc(/C=C2\C(=O)ON=C2c2ccccc2)cc1OC 16.1%
CCOc1cc(/C=C2/C(=O)ON=C2C)cc(Br)c1O 29.1%
CCOc1cc(/C=C2\C(=O)ON=C2c2ccccc2)ccc1OC 24.3%
O=C1ON=C(c2ccccc2)/C1=C/c1ccccc1 5.86%
O=C1ON=C(c2ccccc2)/C1=C/c1ccc(O)cc1 27.7%
CN(C)c1cccc(NC(=O)CCc2ccccc2)c1 2.65%
C[C@H](CO)N1C[C@H](C)[C@H](CN(C)C(=O)CCC(F)(F)F)OCc2cnnn2CCCC1=O 6.43%
C=CCSc1nnc(-c2ccncc2)n1-c1ccc(OCC)cc1 6.74%
CC1CCN(S(=O)(=O)c2ccc(C(=O)NCc3cccnc3)cc2)CC1 -0.6%
C/C(CC(=O)Nc1cccc2c1CCCC2)=N\NC(=O)c1ccccc1N 5.83%
CC(C)(C)CC(=O)Nc1nnc(SCC(=O)NC2CCCC2)s1 4.93%
CC(C)OC(=O)c1c(NC(=O)c2cnn3c2NC(c2ccccc2)CC3C(F)(F)F)sc2c1CCCC2 (stereo not drawn) 10.2%
O=C(Nc1c2c(nc3ccccc13)CCCC2)c1ccccc1Cl 2.57%
CCCCCC(=O)Nc1c2c(nc3ccccc13)CCC2 8.1%
O=C(CCCCCl)Nc1c2c(nc3ccccc13)CCC2 0.44%
Cc1ccccc1C(=O)Nc1c2c(nc3ccccc13)CCCC2 10.8%
CCN1CCN(c2ccc(NC(=O)c3ccc(OC)c(S(=O)(=O)N4CCCC4)c3)cc2)CC1 4.33%
CC(C)N1CCN(Cc2coc3ccccc3c2=O)CC1CCO (stereo not drawn) 10.3%
O=C(CSc1nc(=O)n2ccccc2n1)NCCc1ccccc1 4.62%
NC(=O)CC(NC(=O)c1cccc(Br)c1)c1ccc(N2CCN(c3ccccn3)CC2)c([N+](=O)[O-])c1 (stereo not drawn) 5.09%
COc1ccccc1/C=C/C(=O)c1cc(Br)ccc1OC(=O)c1ccco1 8.54%
CC(C)CC(O)(CC(C)C)C(=O)NNc1ccccc1 11.2%
CCOC(=O)c1nc(Nc2ccc(C)cc2)c2ccccc2n1 4.57%
CCOC(=O)c1nc(Nc2ccccc2)c2ccccc2n1 -2.22%
CCN(CC(=O)Nc1ccccc1OC)C(=O)COc1ccc(C#N)cc1 2.59%
COc1ccc(CN(C)CC(=O)Nc2ccccc2C(F)(F)F)c(OC)c1 24.5%
COc1ccccc1CN(C)CC(=O)Nc1ccc(Cl)cc1C(F)(F)F 18.9%
COc1ccc(CCN=C(N)NS(=O)(=O)c2ccc(F)cc2)cc1OC 7.56%
CCC(=O)NC(=S)Nc1ccc(NC(=O)c2cccnc2)cc1 -1.6%
Cc1cc2ccccc2n2c(SCC(=O)NCc3cccs3)nnc12 -2.11%
C[C@H](CO)N1C[C@H](C)[C@@H](CN(C)S(=O)(=O)c2cccc(C#N)c2)OCc2cn(nn2)CCCC1=O 13.9%
NS(=O)(=O)c1ccc(-c2ccc(C=C3C(=O)c4ccccc4C3=O)o2)cc1 2.34%
NS(=O)(=O)c1ccc(-c2ccc(/C=C3\C(=O)Nc4cc(Cl)ccc43)o2)cc1 6.45%
CSc1ccccc1NC(=O)C1CCCN(S(C)(=O)=O)C1 (stereo not drawn) -1.03%
C=CCNC(=S)Nc1ccc(Cl)cc1 3.44%
C=CCNC(=S)Nc1cccc(NC(=S)NCC=C)c1 6.56%
CCCCn1c(CCNC(=O)c2cccs2)nc2ccccc21 -1.35%
COc1cccc(/C=N/NC(=O)c2cccc(N3CCCC3=O)c2)c1 4.11%
COc1ccc(O)c(/C=N/NC(=O)c2cccc(N3CCCC3=O)c2)c1 3.65%
COc1cccc(/C=N/NC(=O)c2ccc(N3CCCC3=O)cc2)c1 7.68%
COc1ccc(/C=N/NC(=O)c2ccc(N3CCCC3=O)cc2)cc1 7.42%
CCN(CCO)C(=O)CC1C(=O)NCCN1Cc1c(F)cccc1Cl (stereo not drawn) 9.19%
CN(Cc1cccc(F)c1)C(=O)CSc1nnc(C2CC2)n1C1CC1 7.8%
CCOc1cc(C(=O)NCC(C)CN(C)C)cc(OCC)c1OCC (stereo not drawn) 1.39%
Cc1ccc(NS(=O)(=O)c2ccc(C)c(NC(=O)c3ccc(S(=O)(=O)N4CCCCCC4)cc3)c2)c(C)c1 11.6%
COc1ccc(CN2CCN(CC(=O)Nc3ccccc3C(=O)NC3CC3)CC2)cc1F 6.52%
CCCN(CCO)Cc1ccc2ccccc2c1 3.4%
CN(C)C(=O)CCc1ccc2c3c([nH]c2c1)[C@]1(C)[C@@H](C(=O)N2CCCCC2)C[C@H](CC(=O)NCc2cccc(C(F)(F)F)c2)C(=O)N1CC3 4.55%
CCOC(=O)CSC1=NC(=O)/C(=C/c2ccc(OC)cc2)S1 16.1%
CCOC(=O)CSC1=NC(=O)/C(=C/c2ccc(Br)cc2)S1 19.4%
CCN1C[C@@H]2[C@@H]3C(=O)N(Cc4ccccc4)C(=O)[C@@H]3[C@](Cc3ccccc3)(C1=O)N2C(=O)c1ccc(Cl)cc1 6.26%
COc1ccc(C(=O)CC(=O)C(=O)Nc2ccc(OC)c(Cl)c2)cc1 5.32%
CN(C(=O)CCc1nc(-c2ccccc2F)no1)c1ccccc1 -0.78%
N#CC(C#N)=C1C=CC=CN1/C(=C\c1ccco1)C(=O)c1ccc(-c2ccccc2)cc1 15.6%
COc1ccc(C(=O)/C(=C\c2ccco2)N2C=CC=CC2=C(C#N)C#N)cc1 4.05%
N#CC(C#N)=C1C=CC=CN1/C(=C\c1ccco1)C(=O)c1ccccc1 16.7%
N#CC(C#N)=C1C=CC=CN1/C(=C\c1ccccc1Cl)C(=O)c1ccccc1 17.8%
CCCCN(C(=O)c1cc(CN2C(=O)c3ccccc3C2=O)ccc1OC)c1c(N)n(CC(C)C)c(=O)[nH]c1=O 3.78%
O=C(Nc1cccc(Cl)c1Cl)C1CCN(c2ncccn2)CC1 7.84%
CCN(CC)c1ccc(NC(=O)Nc2ccc(C(C)=O)cc2)cc1 10.2%
CCN(CC)c1ccc(/C=N/NC(=O)Nc2ccccc2)cc1 28.4%
NC(=O)c1ccc(NC(=O)CSC(=O)c2ccccc2)cc1 8.91%
CCCCc1ccc(NC(=O)C2CCCC2)cc1 -0.66%
CCOC(=O)C(Cc1ccccc1)C(=O)Nc1ccc(NC(=O)C(Cc2ccccc2)C(=O)OCC)cc1 (stereo not drawn) 4.48%
CC(=O)c1cccc(NC(=O)CSC(=O)c2ccccc2)c1 7.67%
CCOC(=O)C(Cc1ccccc1)C(=O)Nc1cccc(C)c1 (stereo not drawn) 1.33%
CCN(CC)c1ccc(NC(=S)NC(=O)C2CCC2)cc1 18%
